Assay results published in PubChem BioAssay AID493192 (National Center for Advancing Translational Sciences (NCATS), 2011).
Inconclusive results are not listed. A call without a number means that no potency is given here. Active and inactive are the calls of the source. The call rests on the fitted dose curve; in most records, active means well fitted activation curve with a large enough effect; inconclusive means small, poorly fitted or top-dose-only effect; inactive means no such curve, though single readings can be large or run the other way.

Test: qHTS Assay for Identifying a Potential Treatment of Ataxia-Telangiectasia: Hit Validation;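 further: phospho-KAP1 level by AlphaLISA as a proxy for ATM-like kinase activity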
Settings: Ataxia-telangiectasia cell-based hit validation qHTS, in ATM-null A-T patient fibroblasts; series mostly up to 76.9 µM
Summary of the method: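 hTERT-immortalized A-T patient fibroblasts (F2112) were dosed at up to 76.7 uM final for 60 min at 37C. After a further 30 min incubation, cells were lysed, and phospho-KAP1 was detected by AlphaLISA after 6 hr at 25C.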
Potency means the concentration at half of the fitted maximal effect.

Compound	Potency
O=C(c1cccc(F)c1)N1CCCC(C(=O)N2CCCCCC2)C1 (configuration not stated)	29.2 µM (active)
CC(C)c1ccc(C(C(=O)NC2CCCCC2)N(C(=O)c2ccccn2)c2cccnc2)cc1 (configuration not stated)	inactive
O=C(CN1C(=O)c2cccc([N+](=O)[O-])c2C1=O)NCc1ccccc1	inactive
FC(F)(F)c1cccc(OCC2CNC(=S)O2)c1 (configuration not stated)	inactive
COc1ccc(C(=O)N2CCCC2(C#N)c2ccccc2)cc1[N+](=O)[O-] (configuration not stated)	inactive
CC(CCc1ccccc1)NC(=O)COC(=O)c1ccc(F)cc1 (configuration not stated)	inactive
CCCCn1c2c(c(=N)c3ccccc31)CCC2	inactive
Cc1nn(C)c(Cl)c1CN1CCN(C2CCCC2)C(CCO)C1 (configuration not stated)	inactive
CC1C(c2ccccc2)N(C)C(c2ccccc2)CC1(O)c1ccccc1 (configuration not stated)	13 µM (active)
CCOC(=O)CNS(=O)(=O)Cc1ccccc1	inactive
Cc1oc2c(c(C)cc3oc(=O)c(CC(=O)NCC(=O)NCC(=O)O)c(C)c32)c1C	32.8 µM (active)
Cc1ccccc1S(=O)(=O)Oc1ccc2ccc(O)cc2c1	inactive
CCOC(=O)N1CCN(c2nc(N(c3ccccc3)c3ccccc3)nc(-n3ccnc3)n2)CC1	inactive
N#Cc1c2c(c(-n3cnc4ccccc43)n3c1nc1ccccc13)CCC2	inactive
CCOC(=O)NC(C(Cl)(Cl)Cl)S(=O)(=O)c1ccccc1 (configuration not stated)	41.2 µM (active)
OC(CN1CCCCC1)Cn1c2ccc(Cl)cc2c2cc(Cl)ccc21 (configuration not stated)	inactive
Clc1cccc(Cl)c1CSc1nnc(-c2ccncc2)s1	inactive
CC1(C)CC2(CCO1)OC(=O)CC2C(=O)Nc1c(Cl)cccc1Cl (configuration not stated)	inactive
C/C=C\C=C/C(=O)Nc1cccc(C2=NOC3(C2)C[C@@H](C(N)=O)N(C(=O)COc2ccc(Cl)cc2)C3)c1 (some centres not stated)	inactive

Compound	Potency
CC(C)CN(CC(C)C)C(=O)c1cc2c(=O)n3ccccc3nc2s1	inactive
O=C(c1ccc(F)cc1)c1ccc(N2CCCCC2)cc1	29.2 µM (active)
O=C(O)CCCC(=O)N1N=C(c2ccccc2)CC1c1cccs1 (configuration not stated)	inactive
Cc1cccc(C)c1NC(=O)COC(=O)c1cc(=O)c2ccccc2o1	inactive
CCC(C)Nc1nc(N)c([N+](=O)[O-])c(NCCO)n1 (configuration not stated)	inactive
CC1=NN(C(C#N)c2ccc([N+](=O)[O-])cc2)C(C)(C)C1 (configuration not stated)	inactive
COc1ccc2c(c1)cc(C(=O)N[C@H](C(=O)N1CCC(C(=O)O)CC1)C(C)C)n2C	inactive
COc1ccc(C2c3ccc(O)cc3Oc3ncn(CC(C)C)c(=N)c32)cc1 (configuration not stated)	inactive
CC(C)(C)NC(=O)c1cccc2c1-c1ccccc1C2=O	inactive
CCC(Oc1ccccc1)C(=O)N(C)CC(=O)N(CC(C)C)c1c(N)n(CC(C)C)c(=O)[nH]c1=O (configuration not stated)	inactive
COc1ccc(-n2c(=S)[nH]c3ccccc3c2=S)cc1	inactive
N#Cc1c(-c2ccccc2)cc(-c2ccccc2)[nH]c1=O	inactive
CCOC(=O)c1ccc(-n2c(C)nc3ccc(Br)cc3c2=O)cc1	inactive
Fc1ccc(C2=NOC(c3nnc(-c4ccccc4)o3)C2)cc1 (configuration not stated)	inactive
CCC(=O)Nc1ccc(S(=O)(=O)c2ccc(NC(=O)CC)cc2)cc1	inactive
O=C(Nc1ccc(N2CCCC2)cc1)c1ccc(Cl)cc1Cl	inactive
CCOc1ccc(NC2=CC(=O)CCC2)cc1	inactive
C=CCOC(=O)C1=C[C@H](c2coc3ccccc3c2=O)C[C@H](OCc2ccc(CO)cc2)O1	inactive
